PubChem BioAssay AID1159580 (chemical genetic matrix, 2015)
Values joined by “and” are separate entries in the source; they are usually repeats but may differ in a detail not shown here. Equal entries are not always repeated. Screen size: about 5,500 compounds; about 2,000 (36%) were called active. About 18% were inconclusive and are not listed. Rule as the data show it: active = normalized growth mostly below about 0.91 (no sharp cut-off); inconclusive = no clear call, values can overlap the other calls; inactive = mostly above about 0.92. This is one part of the list.

Assay: chemical genetic growth profiling, strain panel (AID 1159580);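 also: tested at 20 µM; growth read once vehicle control cultures reached saturation at 30 °C; 1 = growth at the plate median or of vehicle wells; lower values mean less growth of the strain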
Settings: S. cerevisiae deletion strains, growth OD

Measured: normalized growth

CC(=O)CC(c1ccccc1)c1c(O)c2ccccc2oc1=O (configuration not stated)
inactive: locus YAL013W, strain DEP1, hits give low values 1.01 | locus YAL021C, strain ccr4, hits give low values 1.01 | locus YAL026C, strain drs2, hits give low values 0.991 | locus YAL030W, strain snc1, hits give low values 0.991 | locus YBL061C, strain skt5, hits give low values 0.998 | locus YBR009C, strain hhf1, hits give low values 1 | locus YBR021W, strain FUR4, hits give low values 0.996 | locus YBR023C, strain chs3, hits give low values 0.996 | locus YBR171W, strain sec66, hits give low values 0.991 | locus YBR229C, strain ROT2, hits give low values 1 | locus YBR231C, strain swc5, hits give low values 1 | locus YBR279W, strain paf1, hits give low values 0.993 | locus YCL011C, strain gbp2, hits give low values 0.999 | locus YCL016C, strain dcc1, hits give low values 0.994 | locus YCL029C, strain bik1, hits give low values 1.03 | locus YCL061C, strain MRC1, hits give low values 1 | locus YCL069W, strain vba3, hits give low values 1 | locus YCR088W, strain abp1, hits give low values 1 | locus YDL005C, strain med2, hits give low values 0.999 | locus YDL035C, strain GPR1, hits give low values 1.02 | locus YDL040C, strain nat1, hits give low values 0.994 | locus YDL074C, strain BRE1, hits give low values 1.02 | locus YDL101C, strain DUN1, hits give low values 1.02 | locus YDL134C, strain PPH21, hits give low values 1.01 | locus YDL185W, strain tfp1, hits give low values 1.01 | locus YDL192W, strain arf1, hits give low values 1.02 | locus YDR001C, strain nth1, hits give low values 0.993 | locus YDR069C, strain doa4, hits give low values 1 | locus YDR101C, strain arx1, hits give low values 1.02 | locus YDR137W, strain rgp1, hits give low values 0.867 | locus YDR150W, strain NUM1, hits give low values 1.01 | locus YDR159W, strain sac3, hits give low values 1.02 | locus YDR162C, strain NBP2, hits give low values 1.03 | locus YDR195W, strain ref2 1.01 | locus YDR297W, strain sur2, hits give low values 1 | locus YDR318W, strain mcm21, hits give low values 1.03 | locus YDR334W, strain swr1, hits give low values 1 | locus YDR335W, strain msn5, hits give low values 1.01 | locus YDR388W, hits give low values 1 | locus YDR392W, strain spt3, hits give low values 0.966 | locus YDR502C, strain sam2, hits give low values 1.01 | locus YEL003W, strain gim4, hits give low values 1.01 | locus YEL037C, strain rad23, hits give low values 0.999 | locus YEL061C, strain CIN8 (second series), hits give low values 0.999 | locus YEL061C, strain CIN8, hits give low values 1.01 | locus YER015W, strain faa2, hits give low values 0.987 | locus YER016W, strain bim1, hits give low values 0.993 | locus YER110C, hits give low values 1.03 | locus YER111C, strain swi4, hits give low values 0.999 | locus YER155C, strain BEM2 (second series), hits give low values 1.01 | locus YER155C, strain BEM2, hits give low values 1 | locus YER167W, strain BCK2, hits give low values 1.03 | locus YFR010W, strain ubp6, hits give low values 1.01 | locus YGL078C, strain dbp3, hits give low values 1.01 | locus YGL086W, strain mad1, hits give low values 1.03 | locus YGL167C, strain pmr1, hits give low values 0.986 | locus YGL173C, strain kem1, hits give low values 1 | locus YGL227W, strain vid30, hits give low values 0.988 | locus YGL240W, strain doc1, hits give low values 1 | locus YGL248W, strain PDE1, hits give low values 1.01 | locus YGL253W, strain hxk2, hits give low values 1 | locus YGR078C, strain PAC10, hits give low values 1.02 | locus YGR135W, strain pre9, hits give low values 1.02 | locus YGR229C, strain SMI1, hits give low values 1.02 | locus YGR252W, strain gcn5, hits give low values 1.06 | locus YHR013C, strain ard1, hits give low values 1.03 | locus YHR027C, strain rpn1, hits give low values 0.994 | locus YHR030C, strain SLT2, hits give low values 1.01 and 0.993 | locus YHR079C, strain IRE1 (second series), hits give low values 1.01 | locus YHR079C, strain IRE1, hits give low values 0.982 | locus YHR094C, strain hxt1, hits give low values 1.02 | locus YHR129C, strain ARP1, hits give low values 1 | locus YHR142W, strain chs7, hits give low values 1.01 | locus YHR200W, strain rpn10, hits give low values 1.02 | locus YIL066C, strain RNR3, hits give low values 1.02 | locus YIL073C, strain SPO22, hits give low values 1.1 | locus YIL125W, strain kgd1, hits give low values 1.01 | locus YIR030C, strain dcg1, hits give low values 1.02 | locus YJL092W, strain hpr5, hits give low values 0.996 | locus YJL095W, strain BCK1 (second series), hits give low values 0.992 | locus YJL095W, strain BCK1, hits give low values 1.01 and 0.973 | locus YJL115W, strain asf1, hits give low values 1 | locus YJL129C, strain trk1, hits give low values 1.02 | locus YJL134W, strain LCB3, hits give low values 1 | locus YJL154C, strain vps35, hits give low values 0.995 | locus YJL164C, strain tpk1, hits give low values 1.01 | locus YJL166W, strain qcr8, hits give low values 1.01 | locus YJL168C, strain set2, hits give low values 1 | locus YJL187C, strain SWE1 (second series), hits give low values 1.02 | locus YJL187C, strain SWE1, hits give low values 0.989 | locus YJR043C, strain POL32, hits give low values 1.03 | locus YJR066W, strain TOR1, hits give low values 0.925
